The panel holds about 79,000 compounds, 15% with a hit somewhere; the sample as a whole holds those more often. Activity calls are given as the source filed them. No stated cut-off is given here; in the data, active means growth inhibition above about 70%; inactive means the rest.

This test is described as follows: NCI Yeast Anticancer Drug Screen. Data for the rad52 strain (AID 147).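 Further: 0% = growth of vehicle-treated control cultures.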 The note with it: S. cerevisiae rad52 mutant growth inhibition; at 1.2 µM; active compounds read high. The gist of the method:
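Screen used a yeast mutant impaired in DNA repair. After compound exposure, growth was measured. Values reflect inhibition compared with vehicle-treated cells.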
Consider `O=[N+]([O-])c1cc[n+]([O-])cc1`, for which the growth inhibition is -3% (inactive). In the case of `CC1(C)CC(=O)C(/C=N/c2nc(-c3ccccc3)cs2)=C(O)C1`, the growth inhibition was 1% (inactive). Take `Nc1nc(N)c2nc(CNc3ccc(C(=O)NC(CCC(=O)O)C(=O)O)cc3F)cnc2n1` (stereo unspecified): the growth inhibition was 28% (inactive). As for `COC(=O)CC1(O)C(/C=C/c2ccccc2)C(C(=O)OC)C(=O)C(C(=O)OC)C1C(=O)OC` (stereo unspecified), the growth inhibition was 0% (inactive). The result for `CC(C)(C)c1ccc(NS(=O)(=O)c2ccc(N)cc2)cc1` reads -1% (inactive); that for `CCN(CC)CCNc1ccc([N+](=O)[O-])c2nc3ccccc3c(N)c12`, 1% (inactive). Turning to `CCCCN(CCCC)C(=O)/C=C/c1ccccc1`, the growth inhibition was -12% (inactive). Consider `O=c1[nH]c(-c2ccccc2)nc2c1sc1nc3ccccc3n12`, for which the growth inhibition is -15% (inactive). Take `O=[N+]([O-])c1ccc2c(c1)/C(=N/N=C1c3ccccc3Cc3ccccc31)c1cc([N+](=O)[O-])cc([N+](=O)[O-])c1-2`: the growth inhibition was 9% (inactive). For `CC(C)C(C)/C=C\C(C)C1CCC2C3=CC=C4CC(O)CCC4(C)C3CCC21C` (stereo unspecified), the growth inhibition was -1% (inactive). In the case of `O=C1Nc2ccc(Br)cc2C1=Nc1ccc2c(c1)OCO2`, the growth inhibition is 10% (inactive). In the case of `CCCCOCn1c(=O)[nH]c(=O)c2cc(Br)ccc21`, the growth inhibition is -35% (inactive). Consider `Cc1ccc(S/C(=C\C(=O)O)c2ccccc2)cc1`, for which the growth inhibition was 2% (inactive). `O=[N+]([O-])/C=C/c1cc(Cl)c(/C=C/[N+](=O)[O-])cc1Cl`: the growth inhibition is 35% (inactive). Regarding `Cc1cc(S(=O)(=O)Nc2nnc3cnc4ccccc4n23)c(S)cc1Cl`, the growth inhibition is -1% (inactive). As for `O=C(/C=C/c1cc(Cl)cc(Cl)c1O)c1cccc(O)c1`, the figure is 37% (inactive).

Source of the values: PubChem BioAssay (NCI).
